Molecules are shown by their SMILES. This is part of a sample that, as a whole, favours compounds with a hit. Of some 83,000 tested, about 20% had one in any assay.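 Percent growth is the endpoint: 0 to 100 indicates growth inhibition (40 means 60% inhibition), 0 means no net growth, and negative values indicate cell death.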 A number with no mark means an inactive call. Calls of active or inactive are those of the source. The calls were made as follows: active = growth percent below 10; inactive = the rest.

Among the test systems are DU-145 prostate; K-562 leukemia; MALME-3M melanoma; MDA-MB-231 breast; RXF 393 renal; SF-268 CNS; SF-295 CNS; SF-539 CNS; UACC-257 melanoma; M14 melanoma; HCT-15 colon; HT29 colon; SNB-75 CNS; SNB-19 CNS; U251 CNS; PC-3 prostate; SK-MEL-5 melanoma; UACC-62 melanoma; LOX IMVI melanoma; SK-MEL-28 melanoma.
Common to all, as to assay: NCI-60 one-dose screen, 48 h (100 = growth as untreated, 0 = no growth, -100 = all killed)
Holding throughout (settings): 10 µM unless noted

With `N#Cc1ccc2c(c1)C(=O)c1c-2n(CCCN)c(=O)c2cc([N+](=O)[O-])ccc12`, the growth in the assay with DU-145 prostate is -100% (active); with K-562 leukemia, -100% (active); in the assay with MALME-3M melanoma it was -82.3% (active); in the assay on MDA-MB-231 breast, -100% (active); in the assay with RXF 393 renal it was -87.9% (active); with SF-268 CNS, -92.1% (active). Moreover, the growth in the assay with SF-295 CNS was -73.9% (active); with SF-539 CNS it was -98.2% (active); in the assay on UACC-257 melanoma, -100% (active); in the assay with M14 melanoma, -100% (active); with HCT-15 colon it was -90.8% (active); with HT29 colon, -100% (active). For the same molecule, the growth in the assay on SNB-75 CNS was -100% (active); in the assay with SNB-19 CNS it was -85.1% (active); with U251 CNS it was -100% (active); in the assay with PC-3 prostate, -74.4% (active); in the assay on SK-MEL-5 melanoma it was -100% (active); with UACC-62 melanoma, -100% (active). Moreover, the growth with LOX IMVI melanoma and in the assay with SK-MEL-28 melanoma was -100% (active) throughout.

On to `COc1ccc(-c2ccc(=O)oc2-c2cc(OC)c(OC)c(OC)c2)cc1O`, for which the growth is -53.4% (active) in the assay with DU-145 prostate; -25.7% (active) in the assay on K-562 leukemia; 54.1% in the assay on MALME-3M melanoma; 15.9% in the assay on MDA-MB-231 breast; 3.35% (active) in the assay on RXF 393 renal; 5.78% (active) in the assay with SF-268 CNS. In addition, the growth is -21.7% (active) in the assay on SF-295 CNS; -19.2% (active) in the assay with SF-539 CNS; 25.1% in the assay with UACC-257 melanoma; -32.6% (active) with M14 melanoma; 12.1% with HCT-15 colon; -24% (active) in the assay on HT29 colon. Moreover, the growth with SNB-75 CNS is 38.8%; in the assay with SNB-19 CNS, 25.3%; in the assay on U251 CNS it was 19.8%; in the assay on PC-3 prostate, 36.9%; in the assay on SK-MEL-5 melanoma it was -55.5% (active); in the assay with UACC-62 melanoma it was 34.7%. Besides, the values for the growth in the assay with LOX IMVI melanoma and in the assay on SK-MEL-28 melanoma were 17.8% and 47.4%, respectively.

In the case of `COc1ccc(C(=O)Nc2cccc(-c3cc(=O)c4c(OC)c(OC)c(OC)cc4o3)c2)cc1`, the growth with DU-145 prostate was 56.5%; in the assay on K-562 leukemia, 20.6%; with MALME-3M melanoma it was 53.4%; in the assay with MDA-MB-231 breast it was 57.2%; in the assay on RXF 393 renal, 53.6%; with SF-268 CNS, 58.4%. Moreover, the growth in the assay on SF-295 CNS is 59.6%; in the assay on SF-539 CNS, 66.3%; with UACC-257 melanoma, 105%; with M14 melanoma, 68%; with HCT-15 colon it was 45.2%; with HT29 colon, 46.7%. Besides, the growth with SNB-75 CNS is 67.6%; with SNB-19 CNS, 64.6%; in the assay with U251 CNS it was 72.3%; with PC-3 prostate, 31.9%; with SK-MEL-5 melanoma, 50.2%; in the assay with UACC-62 melanoma it was 55.4%. The growth with LOX IMVI melanoma was 41.9%; in the assay on SK-MEL-28 melanoma it was 69%.

As for `CCOC(=O)NC(C)C`, the growth was 120% in the assay with DU-145 prostate; 87.6% with K-562 leukemia; 104% in the assay on MALME-3M melanoma; 112% in the assay on MDA-MB-231 breast; 77.4% with RXF 393 renal; 109% in the assay on SF-268 CNS. Besides, the growth with SF-295 CNS is 118%; with SF-539 CNS, 95.9%; in the assay on UACC-257 melanoma it was 95%; in the assay on M14 melanoma, 102%; in the assay on HCT-15 colon it was 109%; in the assay on HT29 colon, 107%. Further, the growth in the assay with SNB-75 CNS is 96.8%; with SNB-19 CNS, 99.3%; with U251 CNS, 106%; in the assay on PC-3 prostate, 82%; in the assay on SK-MEL-5 melanoma it was 103%; in the assay with UACC-62 melanoma, 105%. Moreover, the growth with LOX IMVI melanoma is 102%; in the assay with SK-MEL-28 melanoma, 119%.

Consider `COc1ccc(NC2=C(I)C(=O)c3ncccc3C2=O)cc1`, for which the growth was -84.2% (active) in the assay on DU-145 prostate; 2.18% (active) in the assay with K-562 leukemia; -98.2% (active) in the assay with MALME-3M melanoma; -11.8% (active) with MDA-MB-231 breast; 33% in the assay on RXF 393 renal; 14.7% in the assay with SF-268 CNS. The growth in the assay with SF-295 CNS was 8.7% (active); in the assay on SF-539 CNS, -30% (active); with UACC-257 melanoma, 15.9%; in the assay on M14 melanoma it was -65.7% (active); in the assay with HCT-15 colon it was -40.2% (active); in the assay with HT29 colon, 11.5%. Further, the growth is -93.1% (active) with SNB-75 CNS; 19.3% in the assay with SNB-19 CNS; -47.7% (active) with U251 CNS; 12.3% with PC-3 prostate; -94.6% (active) in the assay with SK-MEL-5 melanoma; -71.2% (active) with UACC-62 melanoma. Also, the growth in the assay on LOX IMVI melanoma was -58.6% (active); with SK-MEL-28 melanoma it was 20.5%.

`CCSc1oc(-c2ccccc2)nc1[P+](c1ccccc1)(c1ccccc1)c1ccccc1`: the growth with DU-145 prostate is 11.1%; in the assay on K-562 leukemia, 7.15% (active); in the assay with MALME-3M melanoma it was -25% (active); in the assay with MDA-MB-231 breast it was -12.8% (active); in the assay with RXF 393 renal, 0.296% (active); in the assay with SF-268 CNS, 14.1%. For the same molecule, the growth in the assay with SF-295 CNS is -4.41% (active); in the assay with SF-539 CNS, 14.6%; in the assay with UACC-257 melanoma, 7.79% (active); in the assay on M14 melanoma it was 7.57% (active); with HCT-15 colon, 6.09% (active); in the assay on HT29 colon it was 1.21% (active). Also, the growth in the assay with SNB-75 CNS was 2.74% (active); in the assay with SNB-19 CNS, 12.4%; in the assay with U251 CNS it was 15.2%; in the assay with PC-3 prostate, -1.59% (active); in the assay with SK-MEL-5 melanoma it was -91.8% (active); in the assay on UACC-62 melanoma it was -0.29% (active). Also, the growth is -84.9% (active) in the assay with LOX IMVI melanoma and 29.8% in the assay with SK-MEL-28 melanoma.

For `CCOC(=O)[C@@H]1CSC(CC)=C(C(=O)O)N1`, the growth is 118% in the assay on DU-145 prostate; 8.66% (active) in the assay on K-562 leukemia; 104% in the assay on MALME-3M melanoma; 105% in the assay on MDA-MB-231 breast; 109% in the assay with RXF 393 renal; 116% in the assay with SF-268 CNS. Also, the growth with SF-295 CNS is 111%; with SF-539 CNS, 93.4%; with UACC-257 melanoma it was 89.1%; in the assay with M14 melanoma, 98.6%; in the assay with HCT-15 colon, 104%; in the assay on HT29 colon, 111%. The growth was 115% in the assay on SNB-75 CNS; 100% in the assay on SNB-19 CNS; 94.6% in the assay with U251 CNS; -9.62% (active) in the assay on PC-3 prostate; 103% with SK-MEL-5 melanoma; 94.4% with UACC-62 melanoma. Further, the growth in the assay with LOX IMVI melanoma is 104%; with SK-MEL-28 melanoma, 101%.

Take `COCCOc1cc2ncnc(N3CCN(c4cc(S(C)(=O)=O)c(C)cc4Cl)CC3)c2cc1OCCOC`: the growth in the assay on DU-145 prostate was 96.8%; in the assay on K-562 leukemia, 88.9%; in the assay on MALME-3M melanoma, 87%; with MDA-MB-231 breast it was 96%; with RXF 393 renal, 99.7%; in the assay on SF-268 CNS, 91.8%. The growth with SF-295 CNS is 90.5%; in the assay on SF-539 CNS, 92%; in the assay on UACC-257 melanoma, 91.1%; in the assay with M14 melanoma, 111%; with HCT-15 colon, 95.7%; in the assay with HT29 colon it was 94.4%. Further, the growth in the assay on SNB-75 CNS was 98.8%; in the assay on SNB-19 CNS, 96.8%; in the assay on U251 CNS it was 85.3%; in the assay on PC-3 prostate, 81.5%; with SK-MEL-5 melanoma, 77%; with UACC-62 melanoma, 94.2%. For the same molecule, the growth was 93.5% in the assay on LOX IMVI melanoma and 107% with SK-MEL-28 melanoma.

The values are drawn from PubChem BioAssay (NCI).
